We go through 7 molecules from PubChem BioAssay (NCATS).

Several values for one entry are separate records, joined by “and”; a condition that tells them apart may be missing. Equal entries are not always repeated. Inconclusive results are not listed. Activity calls are given as the source filed them. Unless noted, the call rests on the fitted dose curve; in most records, active means well fitted curve in the direction sought with a large enough effect; inconclusive means small, poorly fitted or top-dose-only effect, or another doubt; inactive means no such curve, though single readings can be large; an effect the other way counts as inactive or inconclusive.

Assay [1] relates to Zika virus NS2B-NS3 protease (linked construct). Briefly: Primary screen NINDS Rhodamine qHTS for Zika virus inhibitors (AID 1347160). Further: on the % scale 0 is the no-effect control and ±100 the full control effect; nearly all actives have a fitted effect of over 55% in size. Summed up:
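Aprotinin served as in-plate control. Conditions: 25 nM linked NS2B-NS3, pH 8.0 Tris buffer, titrated compounds, 15 min preincubation and 15 min reaction with 1.5 microM Rhod110 substrate at room temperature.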
In general terms: qHTS replaces the single test concentration by a dilution series.

In assay [2] the target is Glutathione peroxidase 1 (Homo sapiens) (UniProt P07203). Briefly: Primary qHTS Assay for Inhibitors of Recombinant Selenoprotein Glutathione Peroxidase 1 (GPX1) (AID 1845191). Further: nearly all actives have a fitted effect of over 65% in size. Summed up:
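NADPH consumption tracked by fluorescence at 340/450 nm between t=0 and t=15 min, room temperature. Final mix: 10 nM GPX1, 100 nM glutathione reductase, 1 mM GSH, 0.5 mM NADPH, 0.5 mM cumene hydroperoxide, 0.01% BSA; 30 min compound–enzyme preincubation.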

Assay [3] concerns the target Phospholipid hydroperoxide glutathione peroxidase GPX4 (Homo sapiens) (UniProt P36969). Put plainly: Primary qHTS Assay for Inhibitors of Recombinant Selenoprotein Glutathione Peroxidase 4 (GPX4) (AID 1845192). Further: nearly all actives have a fitted effect of over 65% in size. Further: potency means the concentration at half of the fitted maximal effect. The note with it: outcome: dose series up to 50 µM unless noted. Summed up: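 NADPH consumption followed by fluorescence at 340/450 nm, t=0 and after 15 min at room temperature. Reaction started with cumene hydroperoxide (0.5 mM final) after 30 min compound–GPX4 preincubation; final 200 nM GPX4, 100 nM GR, 1 mM GSH, 0.5 mM NADPH.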

Assay [4] deals with Luciferin 4-monooxygenase (Photinus pyralis) (UniProt P08659). Briefly: Primary firefly luciferase (FLuc) qHTS assay for identification of artifact compounds. (AID 1845220). Further: nearly all actives have a fitted effect of over 60% in size. Summed up: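 FLuc 10 nM; luciferin 10 uM; ATP 10 uM; Tris-acetate pH 7.6, Mg-acetate 10 mM; 15 min RT preincubation; 5 min reaction; luminescence.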
Assay [5] relates to Nanoluciferase (engineered Oplophorus gracilirostris luciferase). Put plainly: Primary Nanoluciferase (NLuc) qHTS assay for identification of artifact compounds. (AID 1845222).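 Further: NLuc secreted into diluted conditioned medium of S16 cells; 0% = DMSO and -100% = no enzyme.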 Summed up:
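NLuc from S16 cell medium (1:55) plus test compounds, 15 min, room temperature. Luminescence after Nano-Glo (1:100) addition, 5 min.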

A short description of assay [6]: Primary redox qHTS assay for identification of artifact compounds. (AID 1845223).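 Further: 0% = DMSO and 100% = reference compound.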 Summed up: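 Redox-cycling detection via DTT (250 uM final) oxidation coupled to Amplex Red (25 uM)/HRP (250 mU/mL) in HBSS. 15 min preincubation plus 30 min after DTT, room temperature. Ex/Em 525/598 nm; 4-parameter Hill fit against DMSO and 10 uM DA3003.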
Another assay deals with HaCat. Put plainly: Cytotoxic Profiling of Annotated Libraries Using Quantitative High-Throughput Screening (AID 1296008). Further: nearly all actives have a fitted effect of over 60% in size. Further: potency means the concentration at half of the fitted maximal effect. On max response: on the % scale 0 is the no-effect control and ±100 the full control effect. The conditions noted are these: Five cell lines viability, CellTiter-Glo ATP luminescence, 48-72 h; max response: stronger effect = lower value. Summed up: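 Cytotoxicity was measured as CellTiter-Glo ATP luminescence, read after 10 min at room temperature. Compound treatment of the cells lasted 48 or 72 hr at 37 degrees Celsius in a qHTS format.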

In the next assay the test system is C33A. Briefly: Primary qHTS to identify gynecologic anti-cancer compounds using libraries of approved drugs and bioactive compounds (AID 1345084). Further: nearly all actives have a fitted effect of over 55% in size. Further: potency means the concentration at half of the fitted maximal effect. The conditions noted are these: Gynecologic cancer cell panel viability, ATPlite luminescence, 48 h; series mostly up to 57.5 µM. Summed up: (§1)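 Cells, 1,000 per well, plated 16 h, then exposed 48 h at 37 C to compounds. Viability by ATPlite luminescence after 15 min at room temperature.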

In the next assay the test system is CASKI. Described as above. The conditions noted are these: Gynecologic cancer cell panel viability, ATPlite luminescence, 48 h; series mostly up to 57.5 µM. Put shortly:
as §1
For orientation: In ATP-based viability assays light output follows the ATP content of the culture.

In the next assay the test system is Es-2. The description is as above. The note with it: Gynecologic cancer cell panel viability, ATPlite luminescence, 48 h; series mostly up to 57.5 µM. Summed up:
as §1

Another assay deals with HeLa. The description is as above. The conditions noted are these: Gynecologic cancer cell panel viability, ATPlite luminescence, 48 h; series mostly up to 57.5 µM. Summed up:
as §1

Another assay relates to Hek293T. Described as above. The note with it: Gynecologic cancer cell panel viability, ATPlite luminescence, 48 h, control line for the selectivity index; series mostly up to 57.5 µM. Summed up: as §1
For a further assay, the system named is JEG-3. The description is as above. The note with it: Gynecologic cancer cell panel viability, ATPlite luminescence, 48 h; series mostly up to 57.5 µM. Summed up:
as §1

The next assay deals with OV90. The description is as above. The note with it: Gynecologic cancer cell panel viability, ATPlite luminescence, 48 h; series mostly up to 57.5 µM. Put shortly:
as §1

The subject of a further assay is Tov-21-G. The assay is described as above. The conditions noted are these: Gynecologic cancer cell panel viability, ATPlite luminescence, 48 h; series mostly up to 57.5 µM. Put shortly: as §1
Another assay has as its system Tov112D. Described as above. The note with it: Gynecologic cancer cell panel viability, ATPlite luminescence, 48 h; series mostly up to 57.5 µM. Put shortly: as §1
The target of assay [7] is Calcium and integrin-binding protein 1 (Homo sapiens) (UniProt Q99828). Briefly: Primary qHTS for Identification of Calcium Integrin Binding Protein 1 (CIB1) Competitor (AID 1508620).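 Further: GST tagged CIB1 binding a fluorescein labelled alphaIIb integrin peptide tracer; top concentration of the series differs between compounds; on the % scale 0 is the no-effect control and ±100 the full control effect.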 Summed up:
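CIB1-GST (1 uM final) and compound incubated 15 min at room temperature before adding FITC-alphaIIb peptide tracer (100 nM final). Competition for binding read by fluorescence polarization (ex 480, em 540) after another 15 min at room temperature.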

A short description of assay [8]: Primary qHTS for inhibitors of nuclear receptor binding SET domain protein 2 (NSD2) in an isogenic RCH-ACV NSD2 p.E1099K mutant (9B) (AID 1645876). Further: nearly all actives have a fitted effect of over 70% in size. Further: potency means the concentration at half of the fitted maximal effect.
The nature of assay [9]: Primary qHTS for inhibitors of nuclear receptor binding SET domain protein 2 (NSD2) in an RCH-ACV wild type WT cells (2C) (AID 1645877). Further: potency means the concentration at half of the fitted maximal effect; nearly all actives have a fitted effect of over 70% in size.
A short description of assay [10]: qHTS drug screen for cell cycle checkpoint inhibitors in PARPi-resistant BRCA-mutant ovarian cancer cell lines. (AID 1963452; calls by dose curve; further: potency means the concentration at half of the fitted maximal effect). The note with it: PEO1/OlaR viability, CellTiter-Glo luminescence, 96 h; for Z-AUC: stronger effect = lower value. Put shortly: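 PEO1, PEO4 and PEO1/OlaR ovarian cancer cells, 600 per well, exposed 96 h at 37C to a dilution series. Viability read by CellTiter-Glo luminescence, normalized to DMSO and empty wells; activity summarized as Z-AUC.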

[11] abbreviates: measured here: PEO1 parental Z-AUC.

Chain of Glutathione peroxidase 1 (Homo sapiens) (P07203 whole entry, looked up): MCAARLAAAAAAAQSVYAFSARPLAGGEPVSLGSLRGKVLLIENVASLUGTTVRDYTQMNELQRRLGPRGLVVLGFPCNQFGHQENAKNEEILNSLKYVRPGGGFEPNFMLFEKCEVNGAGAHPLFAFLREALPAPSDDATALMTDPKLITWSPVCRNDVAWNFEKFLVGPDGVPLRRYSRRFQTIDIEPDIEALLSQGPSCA
Chain of Phospholipid hydroperoxide glutathione peroxidase GPX4 (Homo sapiens) (P36969 whole entry, looked up): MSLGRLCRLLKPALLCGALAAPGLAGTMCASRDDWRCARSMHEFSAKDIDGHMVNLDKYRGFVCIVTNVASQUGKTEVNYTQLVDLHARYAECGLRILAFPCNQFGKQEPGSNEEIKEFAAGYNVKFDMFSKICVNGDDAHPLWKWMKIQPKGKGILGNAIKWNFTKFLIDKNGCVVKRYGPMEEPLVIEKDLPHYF
Chain of Calcium and integrin-binding protein 1 (Homo sapiens) (Q99828 whole entry, looked up): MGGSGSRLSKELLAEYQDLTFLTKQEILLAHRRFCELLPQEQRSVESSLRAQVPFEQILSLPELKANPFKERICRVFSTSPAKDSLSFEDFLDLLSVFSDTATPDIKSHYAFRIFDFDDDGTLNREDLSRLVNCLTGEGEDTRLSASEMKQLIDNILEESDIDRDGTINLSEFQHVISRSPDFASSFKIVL

As to `CC/C(=C(\c1ccc(O)cc1)c1ccc(OCCNC)cc1)c1ccccc1`, the Potency entry in [1], in [2], in assay [3], in [4], in [5] and in assay [6] was “inactive” each time. Also, the Potency result in the assay on C33A, with CASKI, in the assay on Es-2, in the assay on HeLa, in the assay on Hek293T and with JEG-3 was “inactive” each time. Besides, the Potency result in the assay with OV90, in the assay on Tov-21-G and in the assay on Tov112D was “inactive” throughout. Besides, the outcome in the assay on HaCat was inactive.
Consider `Cc1ccc2c(Nc3ccc(Cl)cc3)nccc2c1Nc1ncccc1-c1ncnc2nc[nH]c12`, for which the result in assay [7] was inactive. Also, the figures for the Potency (in assay [8]; in assay [9]; with OV90) were 18.4 µM (active), 20.6 µM (active) and 5.01 µM (active), respectively. In addition, the Potency entry (in [2]; in assay [3]; in [4]; in assay [5]; in assay [6]; in the assay on C33A) was “inactive” throughout. Besides, the Potency result in the assay with HeLa, in the assay on Hek293T and with JEG-3 was “inactive” each time.
In the case of `O=C(NNc1ccccc1)c1ccncc1`, the Potency entry in assay [1], in assay [8], in assay [2], in [4], in [5] and in assay [6] was “inactive” each time. The Potency entry in the assay with C33A, with CASKI, in the assay with HeLa, in the assay with JEG-3, in the assay on OV90 and in the assay on Tov-21-G was “inactive” each time. In assay [7], the result was inactive. Further, the results for the Z-AUC in [10], in assay [10] (setting [11]) and in [10] (measured here: PEO4 Z-AUC) were 1.21 (inactive), 0.257 and 0.154, respectively. In addition, the max response in the assay on HaCat is -7.12% (inactive).
Turning to `CN1CCN(C(=O)c2ccc(Nc3nccc(-c4cccs4)n3)cc2Cl)CC1`, the Potency result in [1], in assay [2], in [3], in assay [4], in assay [5] and in [6] was “inactive” throughout. In addition, the Potency entry in the assay on C33A, in the assay with CASKI, in the assay on Es-2, in the assay with HeLa, with Hek293T and in the assay on OV90 was “inactive” throughout. Also, in assay [7], the outcome was inactive. Moreover, the figures for the Potency in assay [8] and in [9] were 7.28 µM (active) and 6.49 µM (active), respectively. The max response in the assay on HaCat was -21.8% (inactive).
For the molecule `C[C@@H]1COCCN1c1cc(C2(S(C)(=N)=O)CC2)nc(-c2ccnc3[nH]ccc23)n1` (stereo partly specified), the outcome in [7] was inactive. For the same molecule, the Potency in assay [8] is 662 nM (active) and 3.66 µM (active); in assay [9] it was 662 nM (active) and 2.31 µM (active); in assay [3] it was 20.2 µM (active); in assay [10] it was 2.75 µM (active); with HaCat it was 16.6 µM (active). Further, the figures for the Z-AUC in assay [10] (setting [11]) and in assay [10] (measured here: PEO4 Z-AUC) were -1.94 and -1.89, respectively.
For `CN(CCCNC(=O)c1ccc2nc3c(c(Cl)c2c1)CCCC3)Cc1ccccc1`, the Potency entry in assay [1], in assay [2], in assay [3], in [4], in assay [5] and in assay [6] was “inactive” throughout. In addition, the Potency result in the assay on C33A, in the assay with CASKI, with Es-2, in the assay with HeLa, with Hek293T and in the assay on JEG-3 was “inactive” each time. In addition, the Potency entry in the assay with OV90, with Tov-21-G and in the assay on Tov112D was “inactive” in each case. The outcome in [7] was inactive. Moreover, the Potency in assay [8] was 12.9 µM (active); in [9] it was 8.17 µM (active). For the same molecule, in the assay with HaCat, the max response was 1.7% (inactive).
As to `Cc1[nH]c(/C=C2\C(=O)Nc3ccc(F)cc32)c(C)c1C(=O)NC[C@H](O)CN1CCOCC1`, the Potency result (in assay [1]; in assay [2]; in assay [3]; in assay [4]; in assay [6]; in the assay on C33A) was “inactive” each time. The Potency entry in the assay with CASKI, with Hek293T, in the assay with JEG-3, in the assay with OV90 and with Tov112D was “inactive” in each case. For the same molecule, in [7], the outcome was inactive. Also, the Potency in assay [8] is 6.49 µM (active) and 9.34 µM (active); in assay [9], 6.49 µM (active) and 10.5 µM (active). For the same molecule, the Z-AUC is -1.33 (inactive) in assay [10], 0.846 in [10] (setting [11]) and 0.0211 in [10] (measured here: PEO4 Z-AUC).
